# In PubChem BioAssay:
# Calls of active or inactive are those of the source.
# Experiment: basal 3T3-L1 adipocyte mitochondrial potential changes, profiling panel, cell-based, JC-1 fluorescence, 3T3-L1 adipocytes, 24 h, 100 nL compound (AID 1168)
# Details: JC-1 mitochondrial fluorescence, higher = more signal, called active from +8 up or from −8 down
# Note: test concentration not given here.
row,SMILES,z-score
1,CCOC(=O)CCN1C(=O)[C@H]2[C@H]3[C@H](O)[C@H](O)CC(=NNC(=O)OCC)[C@H]3CC[C@H]2C1=O,-1.19 (inactive)
2,O=C1[C@H]2[C@H]3[C@H](O)[C@H](O)CC(=NOC[C@@H](O)COCc4ccco4)[C@@H]3CC[C@H]2C(=O)N1C1CCCCC1,-0.181 (inactive)
3,CC(=O)OC[C@H]1O[C@H](CCON=C(C)C)C=C[C@@H]1OC(C)=O,-0.681 (inactive)
4,COC(=O)[C@@H]1CC[C@H](C)[C@@H](c2ccc(C)cc2)N1C(=O)c1ccc(C=NOC[C@H]2O[C@H](c3ccccc3)C=C[C@@H]2Oc2ccc(OC)cc2)cc1,-2.02 (inactive)
5,C=C(C)C(=O)OC[C@H]1CN2[C@@H](CC[C@@H](C)[C@@H]2c2ccc(Br)cc2)C(=O)O1,-0.142 (inactive)
6,CCOC(=O)[C@H](Cc1ccccc1)NC(=O)CCC1CC(OC(=O)NCc2cccc3ccccc23)CC2(CCCC(COC(=O)NCCc3ccccc3OC)O2)O1 (some centres not stated),-0.177 (inactive)
7,CCOC(=O)[C@H](CC(C)C)NC(=O)CCC1CC(OC(=O)NCc2ccc3c(c2)OCO3)CC2(CCCC(COC(=O)NCCC(C)C)O2)O1 (some centres not stated),0.135 (inactive)
8,CC(C)CON=C1C[C@@H](O)[C@@H](O)[C@@H]2[C@@H]3C(=O)N(C(C)(C)C)C(=O)[C@@H]3CC[C@@H]12,0.174 (inactive)
9,COc1ccc(O[C@H]2C=C[C@@H](c3ccccc3)O[C@@H]2COC(=O)CCC(C)=NOC[C@@H](O)COCc2ccco2)cc1,0.0665 (inactive)
10,CC(C)(C)N1C(=O)[C@H]2[C@H]3[C@H](O)[C@H](O)CC(=NOC[C@@H](O)COCc4ccco4)[C@@H]3CC[C@H]2C1=O,-0.243 (inactive)
11,CC(CCN1CCCCc2nc(C)c(C)cc21)=NO[C@@H](C)c1cc(-c2c(C)cc(C)cc2C)no1,0.159 (inactive)
12,COC(=O)[C@H](C)NC(=O)CC=C[C@@H](C)[C@@H]1C=C[C@H](O)[C@@H](CO)O1,-1.04 (inactive)
13,CCN1C(=O)[C@H]2[C@H]3[C@H](O)[C@H](O)CC(=NOC[C@@H](O)COCc4ccco4)[C@H]3CC[C@H]2C1=O,-0.128 (inactive)
14,O=C1[C@H]2[C@H]3[C@H](O)[C@H](O)CC(=NOC[C@@H](O)COCc4ccco4)[C@@H]3CC[C@H]2C(=O)N1Cc1ccc2c(c1)OCO2,0.231 (inactive)
15,Cc1ccc(S(=O)(=O)N[C@@H]2COC(=O)CC=C[C@@H](C)[C@H](NS(=O)(=O)c3ccc(C)cc3)COC(=O)[C@H](C)NC(=O)CC=C[C@H]2C)cc1,0.099 (inactive)
16,COC(=O)CC=C1c2ccccc2[C@H](OC)[C@H]1C,-0.272 (inactive)
17,CCN(CC)CC(O)CN1CCCCc2nc(C)c(C)cc21 (configuration not stated),0.109 (inactive)
18,CC(C)CON=C1C[C@@H](O)[C@@H](O)[C@@H]2[C@@H]3C(=O)N(Cc4ccccc4)C(=O)[C@@H]3CC[C@H]12,-1.26 (inactive)
19,COc1ccc(OC[C@H]2CN3[C@@H](CC[C@@H](C)[C@@H]3c3ccc(Br)cc3)C(=O)O2)cc1,-0.187 (inactive)
20,O=C1[C@H]2[C@H]3[C@H](O)[C@H](O)CC(=NOCc4ccccc4)[C@H]3CC[C@H]2C(=O)N1C1CCCCC1,0.028 (inactive)
21,CCOC(=O)CCN1C(=O)[C@H]2[C@H]3[C@H](O)[C@H](O)CC(=NOCC=C(C)CCC=C(C)C)[C@H]3CC[C@H]2C1=O,0.408 (inactive)
22,CC(=O)OC[C@H]1O[C@H](CC=NOC(C)CN2CCCc3nc(C)c(C)cc32)C=C[C@@H]1OC(C)=O (some centres not stated),0.264 (inactive)
23,CCOC(=O)[C@H](CC(C)C)NC(=O)CCC1CC(OC(=O)NCc2ccc3c(c2)OCO3)CC2(CCCC(COC(=O)NCCc3ccccc3OC)O2)O1 (some centres not stated),-0.104 (inactive)
24,COc1ccc(COC(=O)NN=C2C[C@@H](O)[C@@H](O)[C@@H]3[C@@H]4C(=O)N(Cc5ccc6c(c5)OCO6)C(=O)[C@@H]4CC[C@H]23)cc1,-0.339 (inactive)
25,COc1cccc([C@H](O)Cn2cc(-c3ccc(CON=C(C)C)cc3)nn2)c1,0.706 (inactive)
26,CO[C@@H]1C=CCC(=O)N[C@@H](C)C(=O)OC[C@@H](NS(=O)(=O)c2ccc(C)cc2)[C@H](C)C=CCC(=O)OC[C@H]1C,0.0826 (inactive)

# Experiment: basal RPMI8226 mitochondrial membrane potential changes, profiling panel, cell-based, JC-1 fluorescence, 24 h, 100 nL compound (AID 1169)
# Details: RPMI8226 myeloma, JC-1 mitochondrial potential fluorescence, higher = more signal
row,SMILES,z-score
1,COC(=O)CC=C[C@@H](C)[C@@H](C=NOC[C@@H](C)[C@H](OCc1ccccc1)C(C)C)NS(=O)(=O)c1ccc(C)cc1,-0.129
2,COc1cccc([C@H]2Oc3ccc(OC)cc3C(=NO[C@@H](C)c3cc(-c4c(C)cc(C)cc4C)no3)[C@@H]2O)c1,0.118
3,CCN1C(=O)[C@H]2[C@H]3[C@H](O)[C@H](O)CC(=NNC(=O)OCc4ccccc4)[C@H]3CC[C@H]2C1=O,0.083
4,CC(=O)OC[C@H]1O[C@H](CCON=C(C)CCN2CCCc3nc(C)c(C)cc32)C=C[C@@H]1OC(C)=O,1.03
5,CCOC(=O)[C@H](Cc1ccccc1)NC(=O)CCC1CC(OC(=O)NCc2cccc3ccccc23)CC2(CCCC(COC(=O)NCCOc3ccccc3)O2)O1 (some centres not stated),0.113
6,CC(CCN1CCCc2nc(C)c(C)cc21)=NOC[C@@H](O)COCc1ccco1,0.0583
7,CC(CCC(=O)OC[C@H]1O[C@H](C#Cc2ccccc2)C=C[C@@H]1Oc1ccc(C)cc1)=NO[C@H](C)c1cn([C@@H]2COC[C@H]2O)nn1,-0.072
8,C[C@H]1C=CCC(=O)OC[C@H](C)C(=O)N2CCC[C@H]2C(=O)OC1,-0.148
9,CC(=O)OC[C@H]1O[C@@H](ON=C2[C@H]3CCn4c(=O)n(-c5ccccc5)c(=O)n4[C@H]3[C@H](O)[C@@H]3O[C@H]23)[C@H](OC(C)=O)[C@@H](OC(C)=O)[C@@H]1OC(C)=O,-0.0535
10,C[C@@H](c1ccccc1)N1C(=O)[C@H]2[C@H]3[C@H](O)[C@H](O)CC(=NNC(=O)OCc4ccccc4)[C@@H]3CC[C@H]2C1=O,0.102
11,CCOC(=O)CCN1C(=O)[C@H]2[C@H]3[C@H](O)[C@H](O)CC(=NNC(=O)OCC)[C@H]3CC[C@H]2C1=O,-0.541
12,O=C1[C@H]2[C@H]3[C@H](O)[C@H](O)CC(=NOC[C@@H](O)COCc4ccco4)[C@@H]3CC[C@H]2C(=O)N1C1CCCCC1,-0.422
13,CC(=O)OC[C@H]1O[C@H](CCON=C(C)C)C=C[C@@H]1OC(C)=O,0.636
14,COC(=O)[C@@H]1CC[C@H](C)[C@@H](c2ccc(C)cc2)N1C(=O)c1ccc(C=NOC[C@H]2O[C@H](c3ccccc3)C=C[C@@H]2Oc2ccc(OC)cc2)cc1,0.833
15,C=C(C)C(=O)OC[C@H]1CN2[C@@H](CC[C@@H](C)[C@@H]2c2ccc(Br)cc2)C(=O)O1,-0.521
16,CCOC(=O)[C@H](Cc1ccccc1)NC(=O)CCC1CC(OC(=O)NCc2cccc3ccccc23)CC2(CCCC(COC(=O)NCCc3ccccc3OC)O2)O1 (some centres not stated),-0.0487
17,CCOC(=O)[C@H](CC(C)C)NC(=O)CCC1CC(OC(=O)NCc2ccc3c(c2)OCO3)CC2(CCCC(COC(=O)NCCC(C)C)O2)O1 (some centres not stated),-0.938
18,CC(C)CON=C1C[C@@H](O)[C@@H](O)[C@@H]2[C@@H]3C(=O)N(C(C)(C)C)C(=O)[C@@H]3CC[C@@H]12,-0.865

row,SMILES,z-score
1,COc1ccc(O[C@H]2C=C[C@@H](c3ccccc3)O[C@@H]2COC(=O)CCC(C)=NOC[C@@H](O)COCc2ccco2)cc1,-0.313
2,CC(C)(C)N1C(=O)[C@H]2[C@H]3[C@H](O)[C@H](O)CC(=NOC[C@@H](O)COCc4ccco4)[C@@H]3CC[C@H]2C1=O,0.431
3,CC(CCN1CCCCc2nc(C)c(C)cc21)=NO[C@@H](C)c1cc(-c2c(C)cc(C)cc2C)no1,-0.831
4,COC(=O)[C@H](C)NC(=O)CC=C[C@@H](C)[C@@H]1C=C[C@H](O)[C@@H](CO)O1,0.685
5,CCN1C(=O)[C@H]2[C@H]3[C@H](O)[C@H](O)CC(=NOC[C@@H](O)COCc4ccco4)[C@H]3CC[C@H]2C1=O,0.545
6,O=C1[C@H]2[C@H]3[C@H](O)[C@H](O)CC(=NOC[C@@H](O)COCc4ccco4)[C@@H]3CC[C@H]2C(=O)N1Cc1ccc2c(c1)OCO2,0.727
7,Cc1ccc(S(=O)(=O)N[C@@H]2COC(=O)CC=C[C@@H](C)[C@H](NS(=O)(=O)c3ccc(C)cc3)COC(=O)[C@H](C)NC(=O)CC=C[C@H]2C)cc1,0.389
8,COC(=O)CC=C1c2ccccc2[C@H](OC)[C@H]1C,0.539
9,CCN(CC)CC(O)CN1CCCCc2nc(C)c(C)cc21 (configuration not stated),0.316
10,CC(C)CON=C1C[C@@H](O)[C@@H](O)[C@@H]2[C@@H]3C(=O)N(Cc4ccccc4)C(=O)[C@@H]3CC[C@H]12,-0.0623
11,COc1ccc(OC[C@H]2CN3[C@@H](CC[C@@H](C)[C@@H]3c3ccc(Br)cc3)C(=O)O2)cc1,0.979
12,O=C1[C@H]2[C@H]3[C@H](O)[C@H](O)CC(=NOCc4ccccc4)[C@H]3CC[C@H]2C(=O)N1C1CCCCC1,-0.16
13,CCOC(=O)CCN1C(=O)[C@H]2[C@H]3[C@H](O)[C@H](O)CC(=NOCC=C(C)CCC=C(C)C)[C@H]3CC[C@H]2C1=O,0.523
14,CC(=O)OC[C@H]1O[C@H](CC=NOC(C)CN2CCCc3nc(C)c(C)cc32)C=C[C@@H]1OC(C)=O (some centres not stated),-0.131
15,CCOC(=O)[C@H](CC(C)C)NC(=O)CCC1CC(OC(=O)NCc2ccc3c(c2)OCO3)CC2(CCCC(COC(=O)NCCc3ccccc3OC)O2)O1 (some centres not stated),-0.282
16,COc1ccc(COC(=O)NN=C2C[C@@H](O)[C@@H](O)[C@@H]3[C@@H]4C(=O)N(Cc5ccc6c(c5)OCO6)C(=O)[C@@H]4CC[C@H]23)cc1,0.0307
17,COc1cccc([C@H](O)Cn2cc(-c3ccc(CON=C(C)C)cc3)nn2)c1,-0.0682
18,CO[C@@H]1C=CCC(=O)N[C@@H](C)C(=O)OC[C@@H](NS(=O)(=O)c2ccc(C)cc2)[C@H](C)C=CCC(=O)OC[C@H]1C,-0.782
